In PubChem BioAssay AID1159580 (chemical genetic matrix, 2015):
The whole screen tested about 5,500 compounds, of which about 2,000 (36%) were called active. Inconclusive results (about 18%) are left out. Cut-off read from the data, not from the text of the source: active = normalized growth mostly below about 0.91 (no sharp cut-off); inconclusive = no clear call, values can overlap the other calls; inactive = mostly above about 0.92. The list shows a part of the results.

Assay: chemical genetic growth profiling, strain panel (AID 1159580);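 note: tested at 20 µM; growth read once vehicle control cultures reached saturation at 30 °C; 1 = growth at the plate median or of vehicle wells; lower values mean less growth of the strain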
Conditions: growth OD

Measured: normalized growth

C=C1C(=O)O[C@@H]2C3O[C@]3(C)CC/C=C(\C)CC[C@@H]12 (some centres not stated)
active: S. cerevisiae deletion strains, locus YJR075W, strain HOC1, hits give low values 0.828 | S. cerevisiae deletion strains, locus YKL068W, hits give low values 0.936 | S. cerevisiae deletion strains, locus YKL190W, strain CNB1, hits give low values 0.796 | S. cerevisiae deletion strains, locus YKR001C, strain vps1, hits give low values 0.544 | S. cerevisiae deletion strains, locus YLR039C, strain RIC1, hits give low values 0.245 | S. cerevisiae deletion strains, locus YLR262C, strain YPT6 (second series), hits give low values 0.566 | S. cerevisiae deletion strains, locus YLR262C, strain YPT6, hits give low values 0.193 | S. cerevisiae deletion strains, locus YLR268W, strain sec22, hits give low values 0.68 | S. cerevisiae deletion strains, locus YLR330W, strain CHS5, hits give low values 0.849 | S. cerevisiae deletion strains, locus YLR342W, strain FKS1 (second series), hits give low values 0.536 | S. cerevisiae deletion strains, locus YLR371W, strain rom2, hits give low values 0.791 | S. cerevisiae deletion strains, locus YLR418C, strain cdc73, hits give low values 0.42 | S. cerevisiae deletion strains, locus YML016C, strain PPZ1, hits give low values 0.911 | S. cerevisiae deletion strains, locus YML032C, strain rad52, hits give low values 0.87 | S. cerevisiae deletion strains, locus YML124C, strain tub3, hits give low values 0.929 | S. cerevisiae deletion strains, locus YMR078C, strain ctf18, hits give low values 0.741 | S. cerevisiae deletion strains, locus YMR125W, strain sto1, hits give low values 0.792 | S. cerevisiae deletion strains, locus YMR223W, strain ubp8, hits give low values 0.801 | S. cerevisiae deletion strains, locus YMR307W, strain GAS1, hits give low values 0.26 | S. cerevisiae deletion strains, locus YNL067W, strain RPL9B, hits give low values 0.808 | S. cerevisiae deletion strains, locus YNL071W, strain lat1, hits give low values 0.804 | S. cerevisiae deletion strains, locus YNL153C, strain GIM3, hits give low values 0.822 | S. cerevisiae deletion strains, locus YNL233W, strain BNI4, hits give low values 0.763 | S. cerevisiae deletion strains, locus YNL271C, strain bni1, hits give low values 0.905 | S. cerevisiae deletion strains, locus YNL298W, strain CLA4, hits give low values 0.878 | S. cerevisiae deletion strains, locus YNL307C, strain MCK1, hits give low values 0.165 | S. cerevisiae deletion strains, locus YNL322C, strain KRE1, hits give low values 0.861 | S. cerevisiae deletion strains, locus YNR052C, strain pop2, hits give low values 0.818 | S. cerevisiae deletion strains, locus YOL147C, strain pex11, hits give low values 0.883 | S. cerevisiae deletion strains, locus YOR136W, strain idh2, hits give low values 0.905 | S. cerevisiae deletion strains, locus YOR144C, strain elg1, hits give low values 0.901 | S. cerevisiae deletion strains, locus YOR184W, strain ser1, hits give low values 0.628 | S. cerevisiae deletion strains, locus YPL055C, strain LGE1, hits give low values 0.743 | S. cerevisiae deletion strains, locus YPL241C, strain CIN2, hits give low values 0.922 | S. cerevisiae deletion strains, locus YPR119W, strain clb2, hits give low values 0.908 | S. cerevisiae deletion strains, locus YPR141C, strain kar3, hits give low values 0.902 | S. cerevisiae deletion strains, locus YPR163C, strain tif3, hits give low values 0.355 | S. cerevisiae deletion strains, strain wtn01, hits give low values 0.786 | S. cerevisiae strains, strain wild type, hits give low values 0.806
inactive: S. cerevisiae deletion strains, locus YKL009W, strain mrt4, hits give low values 0.913 | S. cerevisiae deletion strains, locus YKL085W, strain MDH1 (second series), hits give low values 0.932 | S. cerevisiae deletion strains, locus YKL085W, strain MDH1, hits give low values 0.932 | S. cerevisiae deletion strains, locus YKL160W, strain elf1, hits give low values 0.946 | S. cerevisiae deletion strains, locus YKR026C, strain gcn3, hits give low values 0.991 | S. cerevisiae deletion strains, locus YKR091W, strain srl3, hits give low values 0.99 | S. cerevisiae deletion strains, locus YLL001W, strain dnm1, hits give low values 0.968 | S. cerevisiae deletion strains, locus YLL026W, hits give low values 0.987 | S. cerevisiae deletion strains, locus YLL041C, strain sdh2, hits give low values 0.987 | S. cerevisiae deletion strains, locus YLR027C, strain aat2, hits give low values 0.969 | S. cerevisiae deletion strains, locus YLR058C, strain SHM2, hits give low values 0.934 | S. cerevisiae deletion strains, locus YLR102C, strain apc9, hits give low values 0.944 | S. cerevisiae deletion strains, locus YLR113W, strain HOG1, hits give low values 0.932 | S. cerevisiae deletion strains, locus YLR221C, strain rsa3, hits give low values 0.993 | S. cerevisiae deletion strains, locus YLR258W, strain gsy2, hits give low values 0.999 | S. cerevisiae deletion strains, locus YLR320W, strain mms22, hits give low values 0.893 | S. cerevisiae deletion strains, locus YLR342W, strain FKS1, hits give low values 0.94 | S. cerevisiae deletion strains, locus YLR357W, strain rsc2, hits give low values 1.08 | S. cerevisiae deletion strains, locus YLR370C, strain arc18, hits give low values 0.964 | S. cerevisiae deletion strains, locus YLR384C, strain iki3, hits give low values 0.975 | S. cerevisiae deletion strains, locus YML120C, strain ndi1, hits give low values 0.96 | S. cerevisiae deletion strains, locus YMR058W, strain fet3, hits give low values 0.992 | S. cerevisiae deletion strains, locus YMR129W, hits give low values 0.993 | S. cerevisiae deletion strains, locus YMR205C, strain PFK2, hits give low values 0.938 | S. cerevisiae deletion strains, locus YMR231W, strain pep5, hits give low values 0.982 | S. cerevisiae deletion strains, locus YMR263W, strain SAP30, hits give low values 0.9 | S. cerevisiae deletion strains, locus YNL128W, strain TEP1, hits give low values 0.925 | S. cerevisiae deletion strains, locus YNL183C, strain NPR1, hits give low values 0.952 | S. cerevisiae deletion strains, locus YNL209W, strain ssb2, hits give low values 0.979 | S. cerevisiae deletion strains, locus YNL248C, strain rpa49, hits give low values 0.897 | S. cerevisiae deletion strains, locus YNL250W, strain rad50, hits give low values 0.933 | S. cerevisiae deletion strains, locus YNL322C, strain KRE1 (second series), hits give low values 0.981 | S. cerevisiae deletion strains, locus YNR049C, strain mso1, hits give low values 0.997 | S. cerevisiae deletion strains, locus YOL006C, strain TOP1, hits give low values 0.547 | S. cerevisiae deletion strains, locus YOL012C, strain htz1 0.318 | S. cerevisiae deletion strains, locus YOR001W, strain rrp6, hits give low values 1.01 | S. cerevisiae deletion strains, locus YOR061W, strain CKA2, hits give low values 0.918 | S. cerevisiae deletion strains, locus YOR069W, strain VPS5, hits give low values 0.935 | S. cerevisiae deletion strains, locus YOR070C, strain gyp1, hits give low values 0.977 | S. cerevisiae deletion strains, locus YOR080W, strain dia2, hits give low values 0.998 | S. cerevisiae deletion strains, locus YOR083W, strain WHI5, hits give low values 0.965 | S. cerevisiae deletion strains, locus YOR106W, strain vam3, hits give low values 0.955 | S. cerevisiae deletion strains, locus YOR231W, strain MKK1, hits give low values 0.977 | S. cerevisiae deletion strains, locus YOR265W, strain rbl2, hits give low values 0.978 | S. cerevisiae deletion strains, locus YOR270C, strain vph1, hits give low values 0.92 | S. cerevisiae deletion strains, locus YOR290C, strain snf2, hits give low values 0.971 | S. cerevisiae deletion strains, locus YOR316C, strain cot1, hits give low values 0.93 | S. cerevisiae deletion strains, locus YPL051W, strain arl3, hits give low values 0.921 | S. cerevisiae deletion strains, locus YPL078C, strain atp4, hits give low values 0.94 | S. cerevisiae deletion strains, locus YPL106C, strain sse1, hits give low values 0.869 | S. cerevisiae deletion strains, locus YPL240C, strain hsp82, hits give low values 0.991 | S. cerevisiae deletion strains, locus YPL256C, strain CLN2, hits give low values 0.93 | S. cerevisiae deletion strains, locus YPR167C, strain met16, hits give low values 0.932
